Assay outcomes (PubChem)
Compounds with a hit are over-represented: about 2.3% of the library has one in this group of screens.
CHO-K1 Ca antag: counter-screen for M1 antagonists: effect in parental CHO-K1 cells; ATP-induced calcium, Fluo-8 fluorescence; inhibition, % at 3 µM; 0.6% of 360,000 active;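 active means inhibition above a per-plate cutoff, the plate's mean sample inhibition plus 3 SD, cut at about 24% in these data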
M1 ag parental: counter-screen for M1 agonists: effect in parental CHO-K1 cells; Fluo-8 calcium fluorescence; scaled to maximal ATP response, vehicle zero; activation, % at 3 µM; 0.48% of 360,000 active; AID 602248; in the data active means activation above about 15%;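 further: untransfected CHO-K1 host cells lacking M1 receptor as counterscreen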
CHRM1 antagonist: blocks human M1 muscarinic receptor. P11229. inhibition, % at 3 µM. CHO-K1 hM1, Fluo-8 calcium fluorescence, ACh EC80 antagonist. 1.3% of 360,000 active;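 active means percent inhibition above its own plate's cutoff, namely the mean of that plate's compound wells plus 3 SD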;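 further: peak over basal fluorescence ratio during 140 s after agonist addition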
Target sequence (P11229 whole entry, looked up): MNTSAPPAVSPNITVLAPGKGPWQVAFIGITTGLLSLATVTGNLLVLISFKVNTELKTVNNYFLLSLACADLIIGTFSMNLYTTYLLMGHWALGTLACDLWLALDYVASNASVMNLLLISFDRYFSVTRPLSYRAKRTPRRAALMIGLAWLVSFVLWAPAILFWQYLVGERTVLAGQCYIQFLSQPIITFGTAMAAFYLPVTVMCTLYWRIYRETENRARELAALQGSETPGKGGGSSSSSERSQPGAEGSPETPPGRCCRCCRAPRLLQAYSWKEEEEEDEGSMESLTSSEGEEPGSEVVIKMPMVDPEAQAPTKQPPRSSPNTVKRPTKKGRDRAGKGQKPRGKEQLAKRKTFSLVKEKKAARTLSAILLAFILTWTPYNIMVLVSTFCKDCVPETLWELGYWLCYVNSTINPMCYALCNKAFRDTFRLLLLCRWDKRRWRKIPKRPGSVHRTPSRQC
M1 PAM: human CHRM1 positive allosteric modulation. P11229. CHO-K1 hM1, Fluo-8 calcium fluorescence, ACh EC20; 0% = ACh EC20, 100% = maximal ACh. activation, % at 3 µM. 0.088% of 360,000 active; in the data active means activation above about 19%, passing the limit was not always enough
M1 ag: agonists of human M1 muscarinic receptor. 0.33% of 360,000 active. activation, % at 3 µM. CHO-K1 hM1, Fluo-8 calcium fluorescence, agonist mode; 0% DMSO, 100% acetylcholine EC100. P11229. AID 588814;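 active means activation above the run's mean compound activation plus 3 SD, cut at about 16% in these data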;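 further: peak over basal fluorescence ratio within a 140 s kinetic read after compound addition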
M1 PAM parental: nonselective activator or artifact in parental CHO-K1 calcium assay. 0.02% of 360,000 active. activation, % at 3 µM. ATP EC20, Fluo-8 calcium fluorescence; 0% at ATP EC20, 100% at ATP max. AID 602247;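 active means activation above the run cutoff, the mean activation of all test compounds plus 3 SD, cut at about 40% in these data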;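 further: peak over basal fluorescence ratio in a 140 s read after ATP addition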
Large screens that a line does not name were inactive.

CCC(=O)/C=C1/Sc2ccccc2N1CC	none
Cc1n[nH]c(=O)c2c(NC(=O)CSc3nncs3)oc(C)c12	none
O=C(COC(=O)C12CC3CC(CC(Br)(C3)C1)C2)N1CCOCC1	M1 ag parental 17
CN(C)CC/C=C1\c2cc(Cl)ccc2Sc2cc(F)c(F)cc21	CHRM1 antagonist 100
COCCNC(=O)C1(C)CCCN(C(=O)c2ccc3c(c2)CCO3)C1 (stereo not drawn)	none
COCc1cc(C)nc(SCC(=O)Nc2cccc3cccnc23)c1C#N	CHO-K1 Ca antag 25
Cn1nc(C2CC2)cc1NC(=O)C1(C)CCN1C(=O)Cc1ccc(-c2ccccc2)cc1 (stereo not drawn)	CHRM1 antagonist 30.0
O=C(NNC(=O)c1cc(-c2ccccc2)nc2ccccc12)Nc1cccc(Cl)c1	CHRM1 antagonist 25
O=C(CC[C@H]1O[C@@H](n2cnc3c(NC(=O)c4ccccc4)ncnc32)[C@H](O)[C@@H]1O)NCc1ccco1	none
O=[N+]([O-])c1ccc(-n2nncc2-c2ccc(Cl)cc2)cc1	none
CC(C)[C@@H](C(=O)NCC1CCC(C(=O)O)CC1)n1nnc2ccccc2c1=O (stereo partly drawn)	none
Cc1noc(C)c1COc1ccc(C(=O)OCC(=O)Nc2ccc(C(=O)N(C)C)cc2)cc1	none
CCCCC1(C(=O)OCC)CC(CSC(=N)N)OC1=O (stereo not drawn)	M1 ag parental 19
CC(=O)Nc1ccc2nc(CN3CCN(CC=C(C)C)C(CCO)C3)ccc2c1 (stereo not drawn)	none
O=C(CN1CCCCCC1)N1c2ccccc2C=Cc2ccccc21	CHRM1 antagonist 98
Cc1ccc2nc(NC(=O)C3CCN(S(=O)(=O)c4cc([N+](=O)[O-])ccc4Cl)CC3)sc2c1	CHO-K1 Ca antag 25
O=C(COC(=O)c1ccccc1SCC(=O)N1CCCC1)NCc1ccccc1	none
CC(C)N(C(=S)NCc1ccccc1)c1ccccc1	none
CCNc1nc(NC(C)C)nc(NC(C)(C)C)n1	CHRM1 antagonist 33.2
Nc1cc(=O)[nH]n1C1CCN(c2ccccc2)CC1	CHO-K1 Ca antag 26
FC(F)(F)c1cccc(NC(=S)NCc2ccc(Cl)cc2)c1	M1 ag parental 17
Cc1ncc([N+](=O)[O-])n1S(=O)(=O)c1cc(Cl)ccc1Cl	none
CCOc1cccc(CN2CCC(Oc3ccc(C(=O)N4CCCC4)cc3)CC2)c1	CHRM1 antagonist 49
N#CNc1nc(O)cc(=O)[nH]1	none
N#CCC(=O)Nc1ccc(C(=O)N2CCN(c3ccccn3)CC2)cc1	none
CCc1ccccc1NC(=O)COC(=O)C1CC(=O)N(c2ccc(F)cc2)C1 (stereo not drawn)	CHO-K1 Ca antag 29
COc1cccc(CC2(CO)CCCN(Cc3ccc(CN4CCCCC4)s3)C2)c1 (stereo not drawn)	none
N=c1c2c(n(Cc3ccc(Cl)c(Cl)c3)c3c1CCC3)CCCC2	none
CCCCN(C(=O)c1cc(CC)c(C)s1)c1c(N)n(CCC)c(=O)[nH]c1=O	none
COc1ccc(N2C(=O)CC(N3CCN(S(=O)(=O)c4c(C)cc(C)cc4C)CC3)C2=O)cc1 (stereo not drawn)	none
CCOC(=O)C1(C)CCN1C(=O)/C=C/c1ccccc1 (stereo not drawn)	none
O=C(CSC1=NS(=O)(=O)c2cc(Cl)ccc2N1)NCc1ccc(F)cc1	CHO-K1 Ca antag 30
CC1(C)CC(=O)c2c(oc3ccc(NS(=O)(=O)c4ccc(C(=O)O)cc4)cc23)C1	CHO-K1 Ca antag 25
COc1ccc(S(=O)(=O)NC(=O)C2(C)CCN2C(=O)C(C)(C)c2ccccc2)cc1 (stereo not drawn)	none
CSc1ccc2c(c1)C(N1CCN(C)CC1)Cc1ccc(F)cc1S2 (stereo not drawn)	CHRM1 antagonist 69
CCOC(=O)C1CCCN(C2CC(=O)N(c3cccc(C)c3)C2=O)C1 (stereo not drawn)	M1 ag 47
Cc1csc(NC(=O)c2ccc(Cn3nc(C)c(Br)c3C)o2)n1	M1 ag parental 17
O=C(Nc1ccc(OCCO)cc1)c1csc([C@@H]2O[C@H](CO)[C@H](O)[C@H](O)[C@H]2O)n1	none
O=C(c1ccc(S(=O)(=O)N2CCc3ccccc3C2)cc1)N1CCCCC1	none
CC[C@@H](C)[C@@H]1CN([C@@H](C)CN2CCC[C@H]2CN2C(N)=NC[C@@H]2Cc2ccccc2)C(=N)N1CCCC1CCCC1	CHRM1 antagonist 76
COc1ccc(C)cc1NC(=O)C(OC(=O)CNC(=O)c1cccc(F)c1)c1ccccc1 (stereo not drawn)	CHO-K1 Ca antag 31
CCCc1nnc(NC(=O)CSc2nc3ccccc3[nH]2)s1	CHO-K1 Ca antag 30
COCCn1c(SCC(=O)N2CCOCC2)nnc1-c1ccncc1	none
CCOc1ccccc1C1C(C#N)=C(N)Oc2cc(C)n(Cc3ccccn3)c(=O)c21 (stereo not drawn)	CHO-K1 Ca antag 31.6
CC1CC(C)CN(CCOCCSc2ccc(Cl)cc2)C1 (stereo not drawn)	CHRM1 antagonist 35
O=C(Cc1ccccc1)N1CCc2ccccc21	none
COc1ccc2sc(N(CCN(C)C)C(=O)c3ccc4ccccc4c3)nc2c1	M1 ag 20
CNCCCCOc1ccccc1-c1ccccc1	CHRM1 antagonist 37
Nc1nc(Nc2ccccc2)sc1C(=O)c1ccccc1	M1 ag 16
CC1(C(=O)N2Cc3ccccc3C2)CCN1C(=O)C1(c2ccccc2)CC1 (stereo not drawn)	none
Cc1nnc(Nc2ccc(C(=O)N3CCOCC3)cc2)c2ccccc12	M1 PAM 27
Cc1c(CCOC(=O)C23CC4(C)CC(C)(CC(C)(C4)C2)C3)sc[n+]1CC(=O)c1ccccc1	CHRM1 antagonist 32
CC1CCCN(CCCNC(=O)c2ccc3c(c2)N(Cc2cccc(Cl)c2)C(=O)c2ccccc2S3=O)C1 (stereo not drawn)	CHRM1 antagonist 40
Nc1ccc2ccc(O)cc2c1	none
O=C(c1ccc(Br)o1)N1CCN(C23CC4CC(CC(C4)C2)C3)CC1	CHRM1 antagonist 67.1
O=C(Nc1cccc(NC(=O)c2ccccc2Cl)c1)c1ccc(F)cc1	CHO-K1 Ca antag 25
CN1C(C(=O)N2CCc3ccccc3C2)=CC(c2ccc(F)cc2)=NS1(=O)=O	none
N#Cc1ccc2[nH]c(CO)c(-c3ccccc3)c2c1	none
Cc1ccc(C2CC(=O)c3cnc(N4CCN(c5ccccc5)CC4)nc3C2)cc1 (stereo not drawn)	none
